# Assay results taken from PubChem BioAssay AID651956 (Broad Institute, 2012).
# Results with a measured potency or affinity are listed apart. Inconclusive results are not listed. Activity calls are given as the source filed them.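 How the source made its calls: active means in every test run, a fitted half-maximal concentration for signal decrease at or below twice the highest tested concentration; inconclusive means runs disagree, flat 30 to 70% decrease, or poor fit; inactive means the rest.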
# Experiment: activation of miR-122 Renilla sensor silencing – cell-based, Huh7 psiCHECK-miR122, Renilla luciferase, cherry-picked, dose response (AID 651956)
# Settings: Huh7 psiCHECK-miR122 Renilla luciferase reporter, 48 h; series mostly up to 35 µM
row,SMILES,outcome
1,COCC(=O)NC[C@H]1N[C@H](CO)[C@H]1c1ccc(C2=CCCC2)cc1,inactive
2,CCCNC(=O)C[C@@H]1CC[C@@H]2[C@@H](COc3ccc(NC(=O)c4ccc(C(F)(F)F)cc4)cc3C(=O)N2C)O1,inactive
3,O=C(Nc1nc(-c2cc3ccccc3o2)cs1)c1ccc(S(=O)(=O)N2CCCC2)cc1,inactive
4,CCOc1ccc(CCNC(=O)C2CCN(S(=O)(=O)N3CCC(C)CC3)CC2)cc1OCC,inactive
5,CN1C(=O)c2cc(NC(=O)c3cccs3)ccc2OC[C@@H]2O[C@@H](CC(=O)O)CC[C@H]21,inactive
6,CC(=O)Nc1ccc2c(c1)C(=O)N(C)[C@H]1CC[C@H](CC(=O)Nc3ccccc3Cl)O[C@@H]1CO2,inactive
7,C/C=C/c1ccc([C@H]2[C@@H](CO)N(C(C)=O)[C@@H]2CN(C(=O)COC)C(C)C)cc1,inactive
8,CN1C(=O)c2cc(NC(=O)Cc3ccccc3)ccc2OC[C@@H]2O[C@@H](CC(=O)O)CC[C@H]21,inactive
9,O=C(COC(=O)Cc1ccc(S(=O)(=O)N2CCOCC2)s1)Nc1ccc2c(c1)OCO2,inactive
10,CCS(=O)(=O)Nc1ccc2c(c1)C(=O)N(C)[C@H]1CC[C@H](CC(=O)NCCCN3CCOCC3)O[C@H]1CO2,inactive
11,COCC(=O)Nc1ccc2c(c1)C(=O)N(C)[C@@H]1CC[C@@H](CC(=O)OC)O[C@@H]1CO2,inactive
12,CCC(=O)N1[C@H](CO)[C@H](c2ccccc2)[C@@H]1CN(CC)C(=O)c1ccccc1,inactive
13,N#Cc1cccc(NC(=O)Nc2cccs2)c1,inactive
14,CNC(=O)C[C@H]1CC[C@H]2[C@@H](COc3ccc(NC(=O)C4CC4)cc3C(=O)N2C)O1,inactive
15,Cc1cc(C)cc(Oc2ccc(NC(=O)C3CC=CCC3C(=O)O)cc2)c1 (centres undefined),inactive
16,Cc1cccc(NC(=O)Nc2ccc3c(c2)C(=O)N(C)[C@H]2CC[C@@H](CC(=O)NCc4ccccc4Cl)O[C@H]2CO3)c1,inactive
17,N#CCc1c(C#N)c(N)nc(N2CCN(S(=O)(=O)c3ccccc3)CC2)c1C#N,inactive
18,CC#CCCCC(=O)Nc1ccccc1C(=O)O,inactive
19,COc1ccc(C(NC(C)=O)c2cc(Cl)c3cccnc3c2O)cc1 (centres undefined),inactive
20,CCN(CC)S(=O)(=O)c1ccc(NC(=O)Nc2cccc(C(F)(F)F)c2)cc1,inactive

row,SMILES,outcome
1,CO[C@H]1CN(C)C(=O)c2cc(NC(=O)c3ccccc3F)ccc2OC[C@@H](C)N(C)C[C@@H]1C,inactive
2,COc1ccc(NC(=O)N(C)C[C@@H]2Oc3cc(C#CCC(C)C)ccc3S(=O)(=O)N([C@@H](C)CO)C[C@@H]2C)cc1,inactive
3,O=C(NCCCN1CCCC1)c1ccc(CSCc2cccc(Cl)c2)o1,inactive
4,COCC(=O)NC[C@@H]1[C@H](c2ccc(C3=CCCC3)cc2)[C@@H](CO)N1C(=O)C1CC1,inactive
5,CN1C(=O)c2cc(NC(=O)C3CC3)ccc2OC[C@@H]2O[C@H](CC(=O)NCCN3CCCC3)CC[C@H]21,inactive
6,CNC(=O)C[C@@H]1CC[C@@H]2[C@H](COc3ccc(NC(=O)NC(C)C)cc3C(=O)N2C)O1,inactive
7,CCCCC(=O)OCC(=O)c1[nH]c(C)c(C(=O)OCC)c1C,inactive
8,CCC(=O)N1[C@H](CO)[C@H](c2ccccc2)[C@@H]1CN(C(C)C)S(C)(=O)=O,inactive
9,CC(C)C(=O)Nc1ccc2c(c1)C(=O)N(C)[C@H]1CC[C@H](CC(=O)O)O[C@H]1CO2,inactive
10,CC(C)c1ccc(CNC(=O)CSCC(=O)Nc2ccc3ccccc3c2)cc1,inactive
11,COc1cccc(NC(=O)N2[C@H](CO)[C@@H](c3ccccc3)[C@H]2CNCC(C)C)c1,inactive
12,CNC(=O)C[C@@H]1CC[C@@H]2[C@H](COc3ccc(NC(=O)c4cccc(OC)c4)cc3C(=O)N2C)O1,inactive
13,CC(C)C(=O)Nc1ccc2c(c1)C(=O)N(C)[C@H]1CC[C@@H](CC(=O)NCCCN(C)C)O[C@H]1CO2,inactive
14,CCC(=O)Nc1ccc2c(c1)C(=O)N(C)[C@@H]1CC[C@H](CC(=O)NCCN3CCCCC3)O[C@H]1CO2,inactive
15,O=C(C1CC1)N1C[C@H]2[C@@H](c3ccccc31)[C@H](CO)N2C(=O)c1ccccc1F,inactive
16,COC(=O)C[C@@H]1CC[C@H]2[C@@H](COc3ccc(NC(=O)c4ccc(C(F)(F)F)cc4)cc3C(=O)N2C)O1,inactive
17,CN1C(=O)c2cc(NC(=O)Nc3ccc(Cl)cc3)ccc2OC[C@@H]2O[C@@H](CC(=O)NCCN3CCCCC3)CC[C@H]21,inactive
18,CNC(=O)C[C@@H]1CC[C@@H]2[C@@H](COc3ccc(NC(=O)NC(C)C)cc3C(=O)N2C)O1,inactive
19,CCCNC(=O)N1C[C@@H]2[C@H](c3ccccc31)[C@@H](CO)N2C(=O)C1CCOCC1,inactive
